Measured values taken from PubChem BioAssay (EPA / NIEHS).
Values joined by “and” are separate entries in the source; they are usually repeats but may differ in a detail not shown here. Identical values can stand only once. Some compounds were tested as several samples or in several runs, with calls that do not always agree. Active and inactive are the calls of the source. Rule for the calls: active = hit-call score of the fitted dose curve at least 0.9, where 1 is the maximum; inactive = score below 0.9.

Assays:
[1] = read-out: Macrophage colony-stimulating factor (MCSF), CSF1 (gene 1435); experiment: BSK_hDFCGF_MCSF: BioMAP Diversity Plus: hDFCGF Assay for Macrophage colony-stimulating factor (MCSF) Biomarker Activity (AID 2283060); details: primary human foreskin fibroblasts; actives raise or lower the signal
Method in brief: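 Primary human foreskin fibroblasts dosed with chemical; 24 h later, M-CSF quantified by ELISA; curves fitted in both directions vs DMSO negative control.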

[2] = BSK_hDFCGF_SRB: Viability Assessment in the BioMAP Diversity Plus: hDFCGF Assay (AID 2283061); details: primary human foreskin fibroblasts;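 note: cells exposed to compound for 24 h before the read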
Method in brief: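 Readout is SRB absorbance at 560 nm, reflecting total protein in parallel cultures of human foreskin fibroblasts harvested 24 h after chemical dosing. Activity was fitted bidirectionally relative to DMSO.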

[3] = read-out: TIMP metallopeptidase inhibitor 1 (TIMP1), TIMP1 (gene 7076); experiment: BSK_hDFCGF_TIMP1: BioMAP Diversity Plus: hDFCGF Assay for TIMP metallopeptidase inhibitor 1 (TIMP1) Biomarker Activity (AID 2283062); details: primary human foreskin fibroblasts; actives raise or lower the signal
Method in brief: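 Human skin fibroblasts (primary), hDFCGF system; compound exposure 24 h; TIMP-1 by ELISA; bidirectional fit vs DMSO negative control; overt cytotoxicity by SRB in parallel wells.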

[4] = read-out: Monokine induced gamma interferon (MIG), CXCL9 (gene 4283); experiment: BSK_hDFCGF_MIG: BioMAP Diversity Plus: hDFCGF Assay for Monokine induced gamma interferon (MIG) Biomarker Activity (AID 2283063); details: primary human foreskin fibroblasts; actives raise or lower the signal
Method in brief: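 Chemicals were added to primary human foreskin fibroblast cultures, which were sampled 24 h later. MIG levels were then quantified by ELISA and responses fitted in both directions relative to DMSO.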

[5] = read-out: Matrix Metallopeptidase 1 (MMP1), MMP1 (gene 4312); experiment: BSK_hDFCGF_MMP1: BioMAP Diversity Plus: hDFCGF Assay for Matrix Metallopeptidase 1 (MMP1) Biomarker Activity (AID 2283064); details: primary human foreskin fibroblasts; actives raise or lower the signal
Method in brief: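 MMP1 levels quantified by ELISA 24 h after dosing human dermal fibroblast cultures, with parallel SRB total-protein staining for overt cytotoxicity. Data fitted in both directions against DMSO baseline.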

[6] = read-out: Vascular cell adhesion molecule 1 (VCAM1), VCAM1 (gene 7412); experiment: BSK_hDFCGF_VCAM1: BioMAP Diversity Plus: hDFCGF Assay for Vascular cell adhesion molecule 1 (VCAM1) Biomarker Activity (AID 2283065); details: primary human foreskin fibroblasts; actives raise or lower the signal;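 for AC50: VCAM-1 protein level quantified by ELISA after 24 h chemical exposure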
Method in brief: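 Human foreskin fibroblast primary cells, chemical exposure 24 h; VCAM-1 by ELISA; bidirectional fit, DMSO = negative control/baseline.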

[7] = read-out: Plasminogen activator inhibitor-1 (PAI1), SERPINE1 (gene 5054); experiment: BSK_hDFCGF_PAI1: BioMAP Diversity Plus: hDFCGF Assay for Plasminogen activator inhibitor-1 (PAI1) Biomarker Activity (AID 2283066); details: primary human foreskin fibroblasts; actives raise or lower the signal
Method in brief: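 ELISA readout of PAI-1 from primary human skin fibroblast cultures, 24 h after compound addition. Gain or loss of signal was fitted bidirectionally against DMSO baseline.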

[8] = read-out: Intercellular Adhesion Molecule 1 (ICAM1), ICAM1 (gene 3383); experiment: BSK_KF3CT_ICAM1: BioMAP Diversity Plus: KF3CT Assay for Intercellular Adhesion Molecule 1 (ICAM1) Biomarker Activity (AID 2283067); details: primary human keratinocytes with fibroblasts; actives raise or lower the signal
Method in brief: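 ICAM-1 levels are measured by ELISA 24 h after dosing a primary human co-culture of keratinocytes and foreskin fibroblasts. Activity in either direction is fitted relative to DMSO vehicle.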

[9] = read-out: Interferon-gamma inducible Protein 10 (IP10), CXCL10 (gene 3627); experiment: BSK_KF3CT_IP10: BioMAP Diversity Plus: KF3CT Assay for Interferon-gamma inducible Protein 10 (IP10) Biomarker Activity (AID 2283068); details: primary human keratinocytes with fibroblasts; actives raise or lower the signal
Method in brief: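 Signal is secreted/surface IP-10 by ELISA in a human primary skin co-culture of keratinocytes and foreskin fibroblasts, taken 24 h post-dosing; DMSO served as negative control.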

[10] = BSK_KF3CT_SRB: Viability Assessment in the BioMAP Diversity Plus: KF3CT Assay (AID 2283069); details: primary human keratinocytes with fibroblasts;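 note: total protein by sulforhodamine B staining as a cytotoxicity measure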
Method in brief: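 Cytotoxicity was gauged by SRB staining (0.1% SRB, 10% TCA fixation, 560 nm) of parallel cultures at 24 h. The cells were primary human skin keratinocytes co-cultured with fibroblasts, and activity was fitted in both directions against DMSO.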

[11] = read-out: TIMP metallopeptidase inhibitor 2 (TIMP2), TIMP2 (gene 7077); experiment: BSK_KF3CT_TIMP2: BioMAP Diversity Plus: KF3CT Assay for TIMP metallopeptidase inhibitor 2 (TIMP2) Biomarker Activity (AID 2283071); details: primary human keratinocytes with fibroblasts; actives raise or lower the signal
Method in brief: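 ELISA readout of TIMP-2 in keratinocyte plus foreskin fibroblast co-cultures (human skin primary cells), 24 h post-dose. Gain or loss of signal fitted relative to DMSO.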

[12] = read-out: Transforming growth factor beta 1 (TGFb1), TGFB1 (gene 7040); experiment: BSK_KF3CT_TGFb1: BioMAP Diversity Plus: KF3CT Assay for Transforming growth factor beta 1 (TGFb1) Biomarker Activity (AID 2283072); details: primary human keratinocytes with fibroblasts; actives raise or lower the signal
Method in brief: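 Read-out: ELISA for TGF-b1 in keratinocyte/foreskin fibroblast human skin co-culture, 24 h after dosing; bidirectional curve fit vs DMSO baseline; gain or loss of signal scored.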

[13] = read-out: C-C motif chemokine 2 (Homo sapiens) (UniProt P13500); experiment: BSK_KF3CT_MCP1: BioMAP Diversity Plus: KF3CT Assay for Monocyte Chemoattractant Protein 1 (MCP1/CCL2) Biomarker Activity (AID 2283073); details: primary human keratinocytes with fibroblasts; actives raise or lower the signal
Method in brief: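 ELISA readout of MCP-1 after 24 h chemical dosing of a human skin primary co-culture of keratinocytes and foreskin fibroblasts. Activity was fitted in both directions against DMSO.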

[14] = read-out: Matrix Metallopeptidase 9 (MMP9), MMP9 (gene 4318); experiment: BSK_KF3CT_MMP9: BioMAP Diversity Plus: KF3CT Assay for Matrix Metallopeptidase 9 (MMP9) Biomarker Activity (AID 2283074); details: primary human keratinocytes with fibroblasts; actives raise or lower the signal;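 for AC50: MMP9 protein level quantified by ELISA in the co-culture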
Method in brief: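 MMP-9 quantified by ELISA after 24 h chemical treatment of primary human skin keratinocyte/fibroblast co-cultures; gain or loss fitted against DMSO, with parallel SRB staining (0.1% SRB, 560 nm) for overt cytotoxicity.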

[15] = read-out: urokinase plasminogen activator (uPA), PLAU (gene 5328); experiment: BSK_KF3CT_uPA: BioMAP Diversity Plus: KF3CT Assay for urokinase plasminogen activator (uPA) Biomarker Activity (AID 2283075); details: primary human keratinocytes with fibroblasts; actives raise or lower the signal
Method in brief: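 ELISA read-out of uPA 24 h after dosing human skin keratinocytes co-cultured with foreskin fibroblasts. Signal change fitted both ways relative to DMSO; sulforhodamine B on parallel cultures marks overt cytotoxicity.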

CD40, CD40 (gene 958) = experiment: BSK_LPS_CD40: BioMAP Diversity Plus: LPS Assay for CD40 Biomarker Activity (AID 2283076); details: primary human HUVEC with PBMC; actives raise or lower the signal
Method in brief: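 Cells were dosed, incubated 24 h, then assayed for CD40 by ELISA. Gain or loss of signal was analysed relative to DMSO controls. The culture paired human umbilical vein endothelium with peripheral blood mononuclear cells.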

[16] = read-out: E-selectin (Homo sapiens) (UniProt P16581); experiment: BSK_LPS_Eselectin: BioMAP Diversity Plus: LPS Assay for Eselectin Biomarker Activity (AID 2283077); details: primary human HUVEC with PBMC; actives raise or lower the signal
Method in brief: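 Primary human vascular co-culture (endothelium plus PBMC) was dosed with chemical, then E-selectin quantified by ELISA at 24 h. Endpoint values derive from bidirectional curve fitting relative to DMSO.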

[17] = read-out: Interleukin-8 (IL8), CXCL8 (gene 3576); experiment: BSK_LPS_IL8: BioMAP Diversity Plus: LPS Assay for Interleukin-8 (IL8) Biomarker Activity (AID 2283078); details: primary human HUVEC with PBMC; actives raise or lower the signal
Method in brief: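 Readout is IL-8 by ELISA, taken 24 h after compounds were added to LPS-stimulated endothelial/PBMC co-cultures. Both increases and decreases relative to DMSO control were scored through bidirectional fitting.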

[18] = BSK_LPS_SRB: Viability Assessment in the BioMAP Diversity Plus: LPS Assay (AID 2283079); details: primary human HUVEC with PBMC;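 note: total protein by sulforhodamine B absorbance as a cytotoxicity measure; measured one day after compound addition; fitted in both directions against DMSO so loss or gain of signal counts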
Method in brief: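 Readout is SRB absorbance at 560 nm (0.1% stain, TCA-fixed parallel cultures) as a total-protein cytotoxicity measure. Cells: primary human umbilical vein endothelium plus peripheral blood mononuclear cells, 24 h after chemical exposure; DMSO served as baseline.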

[19] = read-out: Interleukin-1 alpha (IL1a), IL1A (gene 3552); experiment: BSK_KF3CT_IL1a: BioMAP Diversity Plus: KF3CT Assay for Interleukin-1 alpha (IL1a) Biomarker Activity (AID 2283070); details: primary human keratinocytes with fibroblasts; actives raise or lower the signal
Method in brief: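 IL-1a was detected by ELISA 24 h after chemical treatment of a co-culture of human skin keratinocytes and foreskin fibroblasts. Gain or loss of signal was fitted against the DMSO baseline.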

Measured: AC50

Sequence of E-selectin (Homo sapiens) (P16581 whole entry, looked up): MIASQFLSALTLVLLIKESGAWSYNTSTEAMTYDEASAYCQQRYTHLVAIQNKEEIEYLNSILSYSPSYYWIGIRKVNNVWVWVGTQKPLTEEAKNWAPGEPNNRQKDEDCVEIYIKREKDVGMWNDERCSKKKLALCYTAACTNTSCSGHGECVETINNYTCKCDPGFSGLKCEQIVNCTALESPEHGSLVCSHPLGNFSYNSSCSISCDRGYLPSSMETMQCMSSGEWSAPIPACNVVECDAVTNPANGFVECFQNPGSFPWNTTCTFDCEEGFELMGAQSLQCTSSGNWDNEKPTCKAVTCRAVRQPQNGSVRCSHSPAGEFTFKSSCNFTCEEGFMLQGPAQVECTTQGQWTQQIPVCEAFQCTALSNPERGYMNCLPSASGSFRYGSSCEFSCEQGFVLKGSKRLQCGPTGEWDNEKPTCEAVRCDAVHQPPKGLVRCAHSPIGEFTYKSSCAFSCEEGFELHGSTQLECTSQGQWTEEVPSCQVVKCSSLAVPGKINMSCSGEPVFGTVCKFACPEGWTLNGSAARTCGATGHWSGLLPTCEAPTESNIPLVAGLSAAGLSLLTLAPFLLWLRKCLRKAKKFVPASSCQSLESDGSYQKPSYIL

CCN(CC)c1ccc2c(c1)Oc1cc(N(CC)CC)ccc1C21OC(=O)c2ccccc21
active: [17] 6.55 µM
not listed: [19]
inactive: all other assays above

C=CC(=O)OCCC(F)(F)C(F)(F)C(F)(F)C(F)(F)F
active: [1] 21 µM and 15 µM | [2] 8.28 µM | [4] 25.3 µM and 30.9 µM | [5] 14.5 µM and 18.3 µM | [6] 13.7 µM and 19.4 µM | CD40, CD40 (gene 958) 30 µM and 45.5 µM
inactive: [2] | [3] | [7] | [8] | [9] | [10] | [11] | [13] | [14] | [15] | [16] | [17] | [18]

Nc1cc([N+](=O)[O-])cc(Cl)c1O
not listed: [7]
inactive: all other assays above

O=C(c1ccccc1)c1ccc(O)cc1O
active: [14] 26 µM
not listed: [7]
inactive: all other assays above

O=C(Cl)C(F)(F)C(F)(F)C(F)(F)C(F)(F)C(F)(F)C(F)(F)F
inactive: [1] | [2] | [3] | [4] | [5] | [6] | [8] | [9] | [10] | [11] | [13] | [14] | [15] | CD40, CD40 (gene 958) | [16] | [17] | [18]
active: [14] 18.3 µM | [17] 50.3 µM

O=C(O)C(F)(F)C(F)(F)C(F)(F)C(=O)O
active: [2] 1.81 µM and 19.7 µM
not listed: [7] | [12] | [19]
inactive: all other assays above

O=C(F)C1(F)C(F)(F)C(F)(F)C(F)(F)C(F)(F)C1(F)F
not listed: [7] | [12] | [19]
inactive: all other assays above

CCOC(C=C(C)CCC=C(C)C)OCC
inactive: [8] | [17]
active: [1] 32.8 µM | [2] 33.2 µM | [3] 20 µM | [4] 27.3 µM | [5] 32.4 µM | [6] 20 µM | [9] 34.5 µM | [10] 34.8 µM | [19] 26 µM | [11] 31.2 µM | [12] 3.97 µM | [14] 20 µM | [15] 3.97 µM | CD40, CD40 (gene 958) 30 µM | [16] 35 µM | [18] 31.9 µM

O=C=Nc1cccc2c(N=C=O)cccc12
not listed: [7] | [19]
inactive: all other assays above

C=CC(=O)OCC(F)(F)C(F)(F)C(F)(F)COC(=O)C=C
active: [1] 2.55 µM and 1.94 µM | [2] 2.51 µM and 2.73 µM | [3] 2.37 µM and 737 nM | [4] 918 nM and 499 nM | [5] 5.8 µM and 4.94 µM | [6] 2.35 µM and 1.96 µM | [8] 21.8 µM and 21.3 µM | [9] 28.4 µM and 17.6 µM | [10] 36.6 µM and 41.6 µM | [11] 30 µM | [13] 22.3 µM and 12.7 µM | [14] 24 µM and 20.9 µM | [15] 21.1 µM and 25.7 µM | CD40, CD40 (gene 958) 8.33 µM and 8.66 µM | [16] 16.1 µM and 13.1 µM | [17] 15.9 µM and 14.8 µM | [18] 48.6 µM and 47.4 µM

O=C(O)C(F)(F)C(F)(F)C(F)(F)OC(F)(C(F)(F)F)C(F)(F)F
inactive: [1] | [2] | [3] | [4] | [5] | [6] | [8] | [9] | [10] | [11] | [13] | [14] | [15] | CD40, CD40 (gene 958) | [16] | [18]
active: [14] 24.7 µM | [17] 7.64 µM and 9.75 µM
